{
  "source": "PubChem BioAssay (NCI)",
  "note": "This is part of a sample that, as a whole, favours compounds with a hit. Of some 83,000 tested, about 20% had one in any assay.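 Cells were grown in 96-well plates and exposed to the test compound at a single concentration for 48 hours; results are reported as percent growth, with values below 10 considered active.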 A number with no mark means an inactive call. The source made the active and inactive calls.",
  "data": [
    {"test_system": "HL-60(TB) leukemia", "test": "NCI-60 one-dose screen, 48 h (100 = growth as untreated, 0 = no growth, -100 = all killed)", "conditions": "10 µM unless noted", "values": [
      {"smiles": "COc1ccc2c(c1)c(-c1nc(-c3cn(C)c4ncccc34)cs1)cn2CCO", "growth": "82.4%"},
      {"smiles": "COc1cc(Nc2ncc3c(n2)-c2ccc(Cl)cc2C(c2c(F)cccc2OC)=NC3)ccc1C(=O)O", "growth": "45.4%"},
      {"smiles": "CCCCCCC/C=C/[C@H]1O[C@]23C(=O)C[C@@]4(C[C@@H](OC5OC(CO)C(O)C(O)C5O)C[C@@H]4[C@H]2C=C1C)OC3=O", "note": "(stereo not given in full)", "growth": "-13.1% (active)"},
      {"smiles": "COc1ccc(CN(c2ccc(C)cc2)C2OC(=O)c3ccccc32)cc1OC", "note": "(stereo not given)", "growth": "96.9%"},
      {"smiles": "CC1(C)NCCC[C@]2(C)[C@H]3CC[C@H]4[C@H]5[C@H](C(=O)/C=C/c6cccnc6)CCC[C@]5(CO)CC[C@@]4(C)[C@]3(C)CC[C@@H]12", "growth": "23.9%"}
    ]}
  ]
}
